Source: PubChem BioAssay
USP10 inh = inhibitors of human USP10 deubiquitinase; Ubiquitin carboxyl-terminal hydrolase 10 (Homo sapiens), Q14694; purified USP10, Ub-rhodamine fluorescence, 60 min; inhibition, % at 20 µM; 1.1% of 47,000 active
USP8 inh = inhibitors of human USP8 deubiquitinase; purified USP8, Ub-rhodamine cleavage fluorescence, 30 min; inhibition, % at 20 µM; 4.2% of 47,000 active
USP7 block = inhibitors of human USP7 deubiquitinase | purified USP7, Ub-rhodamine cleavage fluorescence | inhibition, % at 20 µM | 0.3% of 47,000 active | AID 1645854, 2021
UCHL1 inh = inhibitors of human UCHL1 deubiquitinase | purified UCHL1, Ub-rhodamine cleavage fluorescence | Ubiquitin carboxyl-terminal hydrolase isozyme L1 (Homo sapiens), P09936 | 0.2% of 47,000 active | inhibition, % at 20 µM
Target sequence (P09936 whole entry, looked up): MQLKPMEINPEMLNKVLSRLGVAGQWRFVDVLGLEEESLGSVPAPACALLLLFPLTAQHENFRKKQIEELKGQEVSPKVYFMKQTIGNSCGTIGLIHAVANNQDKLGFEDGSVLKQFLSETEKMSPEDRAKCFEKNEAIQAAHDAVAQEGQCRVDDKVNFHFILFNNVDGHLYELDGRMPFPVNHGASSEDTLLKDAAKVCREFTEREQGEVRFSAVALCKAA
The depositor's hits bear a star. Compounds with a hit are over-represented: about 5% of the library has one in this group of screens. No stated cut-off is given here; in the data, active means inhibition above about 30%; inactive means the rest.

SMILES	USP10 inh	USP8 inh	USP7 block	UCHL1 inh
O=C(c1nc(-c2cn(-c3cccc(F)c3)nn2)no1)N1CCOCC1	1	4	-8	-1
CCOc1ccccc1C(=O)Oc1ccc2c(C)cc(=O)oc2c1	10	35*	-6	-7
Cc1cc(C)cc(NC(=O)c2ccc(CSc3ncnc4nc[nH]c34)cc2)c1	0	-12	4	-1
Cc1noc(/C=C/Nc2ccc(OC(F)(F)F)cc2)c1[N+](=O)[O-]	10	41*	8	-2
COc1cc2c(cc1OC)-c1cc(NCc3cc(OC)c(OC)c(OC)c3)nc(=O)n1CC2	-8	-23	-3	-6
COc1cccc(N2CC(=O)Nc3c(oc4nc(-c5ccccc5)cc(C)c34)C2=O)c1	26	32*	8	8
CC(O)(CNC(=O)C12CC3CC(CC(C3)C1)C2)c1ccc2c(c1)OCO2 (stereo unspecified)	0	-23	-2	-2
O=C(Nc1ccc(F)cc1)c1ccc(-c2ccc(N3CCCC3)nn2)cc1	0	49*	4	3
Cc1ncc(CO)c2c1Oc1nc(-c3cccc(Cl)c3)nc(SCC(=O)N3CCCCC3)c1C2	37*	50*	39*	15
Cc1noc(C)c1CC(=O)N1C[C@H]2CC[C@@H](Nc3cnccn3)[C@H]2C1	-1	4	3	-1
O=C(CN1CCOCC1)Nc1ccc(NC(=O)c2ccc(Cl)cc2)cc1	1	-6	-4	69*
O=C(Cc1cc(-c2ccc(Cl)cc2)on1)NCCc1ccccc1	-3	53*	2	-3
COc1ccc(C(C(=O)NC2CCCCC2)N(C(=O)c2ccco2)c2ccccc2C)cc1OC (stereo unspecified)	1	-20	-5	1
COc1cccc(C(=O)Nc2ccc(SC(C)C(=O)Nc3ccc(C(N)=O)cc3)cc2)c1 (stereo unspecified)	36*	15	7	1
CCc1cc(=O)n(CC(=O)Nc2cc(C)ccc2OC)c(N2CCOCC2)n1	2	14	3	3
O=C(NC1CCCCCC1)c1cccc(S(=O)(=O)Nc2cc(C(F)(F)F)ccc2Cl)c1	53*	26	2	6
CC1Cc2ccccc2N1S(=O)(=O)c1cccc(C(=O)NCc2ccc3c(c2)OCO3)c1 (stereo unspecified)	10	39*	8	3
O=C(Nc1ccc2c(c1)OCCO2)c1cnc(N2CCOCC2)nc1	1	-4	-6	1
Cc1nc(-c2cccc(NC(=O)C3CC(=O)N(c4ccc(C)c(C)c4)C3)c2)no1 (stereo unspecified)	-5	-6	-17	-24
Cc1ccc(-c2sc(-c3ccccc3)nc2CC(=O)Nc2sccc2C(N)=O)cc1	-1	0	-9	-12
Cn1c(=O)sc2cc(NC(=O)c3ccc(Br)cc3)ccc21	1	3	7	6
COc1ccc(CCC(=O)Nc2nnc(C3CC(=O)N(c4ccc(C)cc4)C3)s2)cc1 (stereo unspecified)	38*	9	8	2
O=C(CCCCn1c(=O)c2ccccc2n(CC(=O)Nc2ccc(F)c(Cl)c2)c1=O)NCc1ccco1	12	59*	0	7
Cc1ccc(CNS(=O)(=O)c2c(C)[nH]c(-c3nnc(C)o3)c2C)cc1	-3	-36	-2	-3
C=C(C)Cn1c(CNC(=O)Cc2ccccc2)nc2ccccc21	2	10	1	1
SMILES	USP10 inh	USP8 inh	USP7 block	UCHL1 inh
COc1ccc(OC)c(NC(=O)c2cc(F)ccc2-n2cnnn2)c1	2	6	9	7
Cc1ccc(C)c(Cn2cnc3c(nnn3-c3cccc(F)c3)c2=O)c1	16	54*	25	3
O=C(COC(=O)c1ccc2c(c1)OCO2)Nc1ccc2[nH]c(=O)[nH]c2c1	19	6	10	3
C=CC1(C)CCC(C)(C(C)C)c2cc3c4c(c[nH]c4c21)CC(COC)NC(=O)C(C(C)C)N3C (stereo unspecified)	-7	-23	-5	-1
CC(=O)O[C@@H](C/C=C(\C)C(=O)O)[C@@H](C)[C@H]1C[C@H](OC(C)=O)[C@@]2(C)C3=CC[C@H]4C(C)(C)[C@H](OC(C)=O)CC[C@]4(C)C3=CC[C@]12C	95*	92*	93*	57*
O=C(c1cc(Cl)nc2ccccc12)N1CCc2ccccc2C1	6	33*	-12	0
CCC(=O)NNC(=O)c1c(O)c2ccccc2n(CC)c1=O	2	51*	-3	-2
COc1cccc(CNC(=O)CCCc2nnc3c(=O)n(-c4cccc(F)c4)ccn23)c1	-3	2	2	0
CC1(C)CC(=O)c2c(C#N)sc(C#N)c2C1	-6	60*	-46	-15
CC(C)CNC(=O)[C@H]1C[C@@H]2CN(C(=O)NCC3CCCCC3)C[C@H]1O2	3	-40	0	0
CCc1ccc(NC(=O)C(C)Nc2ccccc2NCCc2ccccc2)cc1 (stereo unspecified)	-5	64*	-4	0
CC(OC(=O)c1cc(S(=O)(=O)Nc2ccc(S(C)(=O)=O)cc2)ccc1Cl)C(=O)Nc1ccc([N+](=O)[O-])cc1C(F)(F)F (stereo unspecified)	18	-85	1	3
Cc1c(NC(=O)/C=C/c2cccc(Cl)c2Cl)cccc1-n1cnnn1	20	80*	17	3
CCc1ccccc1NC(=O)CN1C(=O)C2CCCC2=Nc2ccccc21 (stereo unspecified)	34*	34*	11	0
COc1cc2c(oc(=O)c3cc(C)cc(OC)c32)c2c([C@@H]3OC(C)[C@@H](O)[C@@](C)(O)C3O)ccc(O)c12 (stereo partly specified)	4	59*	-25	17
O=C(C1CCCCC1)N1CCC2(CC1)NC(=O)N(CCc1ccccc1)C2=O	1	7	0	0
Cc1noc(C)c1CCC(=O)N1CCN(c2ncnc3c2CCC3)CC1	-2	14	2	0
Cc1c(C(=O)NCC2CCCCC2)nnn1-c1cccc2c1CCN(C1CCOCC1)C2	-2	36*	-8	1
C=C1CCC2C(C)(CCC=C(C)C)C(OC(C)=O)CCC2(C)C1Cc1c(O)c(C)c(C)oc1=O (stereo unspecified)	32*	15	17	8
Cc1oc(C2CC2)cc1C(=O)N1CCC2(CC1)CC1(CO2)Nc2ccccc2-n2cccc21 (stereo unspecified)	4	92*	9	9
O=C(Nc1ccc(S(=O)(=O)Nc2cc(Cl)cc(Cl)c2)cc1)c1c(F)cccc1Cl	34*	-11	12	4
O=C(CCn1c(=O)c2sccc2n(CC(=O)OCc2ccccc2)c1=O)NCc1ccc2c(c1)OCO2	36*	61*	16	5
O=C(O)c1cccc(NC(=O)C(Sc2cccc(NC(=O)c3cccc(Cl)c3)c2)c2ccccc2)c1 (stereo unspecified)	46*	3	-5	4
CCN(CC)c1ccc2nnc(CCC(=O)Nc3ccc(C)cn3)n2n1	-1	14	2	-2
